Experimental data as given in PubChem BioAssay (NCATS).
Records with an inconclusive call do not appear. Calls of active or inactive are those of the source. Calls follow the shape of the dose curve; as a rule, active = well fitted inhibition curve with a large enough effect; inconclusive = small, poorly fitted or top-dose-only effect; inactive = flat fitted curve, though single readings scatter.

Experiments:
Test in all cases: qHTS profiling for inhibitors of Plasmodium falciparum proliferation (AID 504749); also: nearly all actives have a fitted effect of over 60% in size
Conditions in all cases: P. falciparum in erythrocytes, SYBR Green DNA, 72 h; series mostly up to 28.7 µM
[1] = system: 3D7
In short: (§1)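 In a 72 h erythrocytic culture (37 C, humidified, 5% CO2) at 2.5% hematocrit and 0.3% starting parasitemia, compounds were tested; SYBR Green I in detergent lysis buffer stained parasite DNA overnight.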

[2] = system: 7G8
In short: as §1

[3] = system: AA1029
In short: as §1

[4] = system: ATS95
In short: as §1

[5] = system: CP185
In short: as §1

[6] = system: CP191
In short: as §1

[7] = system: CP238
In short: as §1

[8] = system: CP247
In short: as §1

[9] = system: CP265
In short: as §1

[10] = system: CP286
In short: as §1

[11] = system: DFO2036
In short: as §1

[12] = system: FAB9
In short: as §1

[13] = system: HB3
In short: as §1

[14] = system: P94_40
In short: as §1

[15] = system: PAD
In short: as §1

[16] = system: PC15
In short: as §1

[17] = system: PC49
In short: as §1

[18] = system: TAB109
In short: as §1

[19] = system: TAB113
In short: as §1

[20] = system: TAB165
In short: as §1

Measured: Potency

CC(=O)OC1CC2CCC1(C)C2(C)C (stereo not given)
inactive: all assays above
